Inhibition data for 14 compounds are collected here from PubChem BioAssay.

The source made the active and inactive calls.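 How the source made its calls: active means at least 20% inhibition of 6-phosphogluconate dehydrogenase activity; inactive means the rest.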

Chain of 6-phosphogluconate dehydrogenase, decarboxylating (Homo sapiens) (P52209 whole entry, looked up): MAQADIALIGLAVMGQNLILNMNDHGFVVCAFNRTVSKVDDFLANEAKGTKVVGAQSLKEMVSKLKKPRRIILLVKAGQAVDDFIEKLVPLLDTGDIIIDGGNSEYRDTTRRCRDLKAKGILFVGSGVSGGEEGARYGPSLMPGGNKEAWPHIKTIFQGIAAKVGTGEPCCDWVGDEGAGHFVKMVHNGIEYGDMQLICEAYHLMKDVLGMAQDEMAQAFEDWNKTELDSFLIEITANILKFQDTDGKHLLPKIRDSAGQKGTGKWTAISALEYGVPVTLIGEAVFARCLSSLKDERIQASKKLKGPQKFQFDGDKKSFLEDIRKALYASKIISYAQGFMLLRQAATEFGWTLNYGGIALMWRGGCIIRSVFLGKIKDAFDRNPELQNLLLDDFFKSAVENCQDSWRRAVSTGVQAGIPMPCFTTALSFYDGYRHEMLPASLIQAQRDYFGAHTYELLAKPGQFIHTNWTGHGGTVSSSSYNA

This experiment concerns the target 6-phosphogluconate dehydrogenase, decarboxylating (Homo sapiens) (UniProt P52209). Kind of experiment: 6PGD enzyme inhibitors, primary screen, biochemical, human, recombinant enzyme, NADPH absorbance (AID 1159550). The note with it: recombinant 6PGD, NADPH absorbance 341 nm; at 10 µM; stronger effect = higher value.
Broadly, the inhibition is the drop in the measured response relative to a control, in per cent. As for `c1cncc([C@@H]2CCCCN2)c1`, the inhibition was 4.92% (inactive).
In the case of `COc1ccc(C(c2ccc(OC)cc2)C(Cl)(Cl)Cl)cc1`, the inhibition is -1.01% (inactive).
In the case of `CN[C@H]1C[C@@H](N)[C@H](O)[C@@H](O[C@@H]2O[C@H](CO)[C@H](O)[C@@H]3OC4(O[C@H]23)O[C@H]([C@@H](N)CO)[C@H](O)[C@@H](O)[C@H]4O)[C@@H]1O` (some centres undefined), the inhibition was 14.7% (inactive).
For the compound `CCC(=O)Nc1ccc(Cl)c(Cl)c1`, the inhibition is -20.3% (inactive).
The result for `COP(N)(=O)SC` (centres undefined) reads 4.36% (inactive).
Turning to `CC(C)N(C(=O)CCl)c1ccccc1`, the inhibition is -9.5% (inactive).
As to `CCc1cccc(C)c1N(C(=O)CCl)C(C)COC` (centres undefined), the inhibition was 3.27% (inactive).
Consider `C[C@]12CCC3C(CC[C@H]4C[C@@H](Cl)CC[C@]34C)C1CCC2=O` (some centres undefined), for which the inhibition is -16.8% (inactive).
The figure for `COc1cc2c(cc1OC)[C@H]1C(=O)c3ccc4c(c3O[C@H]1CO2)C[C@@H](C(C)C)O4` is -1.45% (inactive).
In the case of `C[C@]12C=CC(=O)C=C1CC[C@@H]1[C@@H]2CC[C@]2(C)C(=O)CC[C@@H]12`, the inhibition was -9.35% (inactive).
Consider `CC(=O)O[C@H]1CC[C@]2(C)C3CC[C@]4(C)[C@@H](C5=CC(=O)OC5)[C@@H](OC(C)=O)C[C@]4(O)C3CC[C@@H]2C1` (some centres undefined), for which the inhibition is 0.446% (inactive).
As for `CCS(=O)CCSP(=O)(OC)OC` (centres undefined), the inhibition is 1.58% (inactive).
The result for `C[C@@H]1OC(O[C@H]2CC[C@]3(C=O)[C@H]4CC[C@]5(C)C(C6=CC(=O)OC6)CC[C@]5(O)[C@@H]4CC[C@]3(O)C2)[C@H](O)[C@H](O)[C@H]1O` (some centres undefined) reads 2.25% (inactive); that for `CN1C2C[C@H](OC(=O)[C@H](CO)c3ccccc3)CC1[C@@H](O)C2` (some centres undefined), -3.17% (inactive).
